Most compounds without a hit are left out; they make up all but 7% or so of the library.
IL-1B inflam inh: inflammasome signaling inhibition, IL-1 beta readout. hit rate 4.7% among 360,000. THP-1 LPS/ATP IL-1B secretion, AlphaLISA, 16 h; stronger effect = lower value. activity change, % at 57.5 µM. AID 743279; in the data active = activity change below about -50%; inconclusive = mostly about -30% to -49%
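Secreted IL-1B measured by AlphaLISA bead assay after 16 h compound exposure of THP-1 cells; compounds (final up to 57.5 uM) added 1 h before LPS (250 ng/mL) and ATP (1.25 mM) stimulation; lower signal means less secretion.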
S2 tox: reduces viability in counter-screen for ATXN expression inhibitors; hit rate 0.49% among 400,000; AID 651635; S2 cells (HEK-293 line with an ATXN2-luciferase reporter) viability, CellTiter-Fluor protease fluorescence, 24 h; Potency, µM (doses to about 56.7 µM), actives largely listed as cytotoxic; note: nearly all actives have a fitted effect of over 40% in size
D3 ag: agonists of human D3 dopamine receptor; max activation, %; hit rate 0.58% among 410,000; D3R DiscoveRx beta-arrestin cells, luminescence, 90 min; P35462; in the data active = max activation above about 30%
Target sequence (P35462 whole entry, looked up): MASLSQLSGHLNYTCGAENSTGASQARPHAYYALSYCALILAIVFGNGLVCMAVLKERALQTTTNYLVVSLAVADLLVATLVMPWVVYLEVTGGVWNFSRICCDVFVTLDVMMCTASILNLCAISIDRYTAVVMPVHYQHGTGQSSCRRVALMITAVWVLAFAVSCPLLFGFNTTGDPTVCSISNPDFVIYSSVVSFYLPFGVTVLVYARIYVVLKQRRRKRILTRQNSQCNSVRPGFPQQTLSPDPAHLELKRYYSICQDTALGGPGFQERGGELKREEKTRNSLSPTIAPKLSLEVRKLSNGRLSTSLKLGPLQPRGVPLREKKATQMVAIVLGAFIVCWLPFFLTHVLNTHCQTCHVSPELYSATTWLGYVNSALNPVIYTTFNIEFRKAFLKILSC
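Agonist mode: compounds and dopamine controls were applied to plated cells for 90 min at 37 degrees C after an overnight attachment at 1500 cells/well. Luminescent read-out followed 30 - 60 minutes at room temperature with DiscoveRx detection reagent.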
ATXN2 expr inh: ATXN2 expression inhibition; HEK-293 ATXN2-luciferase reporter, luminescence, 24 h; hit rate 0.72% among 360,000; Potency, µM (titrated, usually from 57 µM), usual class: inhibitors; note: nearly all actives have a fitted effect of over 55% in size
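qHTS (up to 57 uM final) was run with 24 h compound exposure of reporter cells at 37 °C. Each well was multiplexed: SteadyGlo luminescence measured ATXN2-luciferase expression after a fluorogenic Gly-Phe-AFC viability readout (25 uM final).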
a7 integrin act: integrin-mediated muscular dystrophy alleviation activation. alpha7betagal myoblasts, beta-gal FDG fluorescence, 48 h. Potency, µM (top dose mostly 38.3 µM), usual class: activators. hit rate 0.064% among 350,000. AID 624291; note: nearly all actives have a fitted effect of over 60% in size
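alpha7betagal+/- myoblasts (passage 13, 250/well) treated 48 h at 37C with compounds at 1:260 dilution of DMSO stock. Lysed, then beta-galactosidase activity read as FDG fluorescence (ex 480/em 540) after 30 min, with pre-read for autofluorescence.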
DRD3 antagonist: antagonists of human D3 dopamine receptor | P35462 | D3R cells, DiscoveRx beta-arrestin luminescence, antagonist mode; stronger effect = lower value | max response, negative = inhibition, % | hit rate 2.5% among 360,000 | AID 652054; in the data active = max response below about -50%; inconclusive = no clear call, values can overlap the other calls
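Cells plated overnight at 1500 cells/well, then exposed to library compounds with dopamine controls for 90 minutes at 37 degrees C. DiscoveRx reagent added for 30–60 minutes at room temperature; luminescence read, quantitative HTS format.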
Each line names hits and unclear results; the compound was inactive in the other large screens; ! = not active in a repeat. Unless noted, calls come from the whole dose curve; as a rule, active = well fitted curve in the direction sought with a large enough effect; inconclusive = small, poorly fitted or top-dose-only effect, or another doubt; inactive = no such curve, though single readings can be large; an effect the other way counts as inactive or inconclusive.

CC[C@H]1C2C[C@H]3[C@@H]4N(C)c5ccccc5C45C[C@H](C2[C@H]5O)N3[C@@H]1O (some centres undefined)	DRD3 antagonist -55.5 (no result: a7 integrin act)
COC(=O)C1=C(c2ccc(F)cc2OCc2ccccc2)C[C@@H]2CC[C@H]1N2C(=O)NCc1ccc(C(F)(F)F)cc1	IL-1B inflam inh -52
Cc1ccc(CN2C3CCCC2CC(NC(=S)NCc2ccccc2)C3)cc1 (centres undefined)	IL-1B inflam inh -64.5, S2 tox inconclusive, DRD3 antagonist -94.3
CCOC(C(=O)OCCCN(CC)CC)(c1ccccc1)c1ccccc1	IL-1B inflam inh inconclusive, DRD3 antagonist -55
Cc1cc(N(CCCl)CCCl)ccc1/C=N/N=C(\N)c1cnccn1	IL-1B inflam inh -55, S2 tox inconclusive, ATXN2 expr inh inconclusive
COc1cccc(NC(=O)N2CCC3(CC2)OCCO3)c1	none
c1ccc(-c2[nH]c(-c3ccccc3)[n+](CC3CO3)c2-c2ccccc2)cc1 (centres undefined)	IL-1B inflam inh -56, DRD3 antagonist inconclusive
CC(NC(=O)Cc1cccc2ccccc12)C(=O)N1CCC(=O)CC1 (centres undefined)	none
NCCc1ccc(O)cc1	D3 ag 32.2 (no result: a7 integrin act)
COc1ccc(C[C@H]2NC[C@H](O)[C@H]2OC(C)=O)cc1	IL-1B inflam inh -111, S2 tox inconclusive, ATXN2 expr inh 0.1µM (no result: a7 integrin act)
COc1ccc(CCC(C)NCCc2ccccc2)cc1 (centres undefined)	IL-1B inflam inh inconclusive
C[C@H]1[C@H](OC(=O)CCC(=O)NCc2ccc(C(=O)O)cc2)O[C@@H]2O[C@@]3(C)CC[C@H]4[C@H](C)CC[C@@H]1C24OO3	none
Cc1cccc(-n2c(/C=C/c3ccc([N+](=O)[O-])o3)nc3ccccc3c2=O)c1	IL-1B inflam inh -104.0, S2 tox inconclusive, ATXN2 expr inh 14.1µM
COc1cccc(C(c2nnnn2Cc2ccccc2)N2CCC(n3c(=O)[nH]c4ccccc43)CC2)c1OC (centres undefined)	S2 tox inconclusive, ATXN2 expr inh inconclusive (no result: a7 integrin act)
O=C1NC(=O)N(c2ccccc2F)C(=O)/C1=C/c1cn(CC(=O)N2CCOCC2)c2ccccc12	none
O=c1[nH]cnc2nc(-c3ccc(N(CCCl)CCCl)cc3)[nH]c12	S2 tox inconclusive
Cc1cccc(CN2CCN(Cc3ccc(Cl)cc3)CC2)c1	IL-1B inflam inh inconclusive, S2 tox inconclusive, DRD3 antagonist -64.1
Cc1ccc(CN2CCN(Cc3ccccc3F)CC2)cc1	S2 tox inconclusive, DRD3 antagonist inconclusive (no result: ATXN2 expr inh)
CCCCC(=O)N/N=C/c1c(O)n(-c2cccc3ccccc23)c(=O)[nH]c1=O	none (no result: ATXN2 expr inh)
c1ccc(P(c2ccccc2)c2ccccn2)cc1	S2 tox inconclusive, ATXN2 expr inh inconclusive
CCN1CCN(C(=O)COc2ccc(S(=O)(=O)Nc3ccc(Cl)cc3)cc2)CC1	a7 integrin act inconclusive
CC(C)Nc1ccc(Nc2ccccc2)cc1	IL-1B inflam inh -95, S2 tox inconclusive
COc1ccc(C)cc1NC(=O)c1c(C)nn(Cc2ccccc2)c1Cl	IL-1B inflam inh -98 (no result: ATXN2 expr inh)
CN(C)C(=O)C(CCN1CCC(O)(c2ccc(Cl)cc2)CC1)(c1ccccc1)c1ccccc1	IL-1B inflam inh -59, S2 tox inconclusive, ATXN2 expr inh 27µM!, DRD3 antagonist -81 (no result: a7 integrin act)
O=[N+]([O-])c1ccc(N2CCCC(C(F)(F)F)C2)c2ccncc12 (centres undefined)	D3 ag 32
CC(=O)N1N=C(c2c(O)n(C)c(=O)n(C)c2=O)CC1c1ccccc1 (centres undefined)	none
COCCCn1c(N)c(C(=O)Nc2sc3c(c2C(=O)OC)CCCC3)c2nc3ccccc3nc21	IL-1B inflam inh -72
O=C(COc1ccccc1)N1CCN(CC(O)COc2ccccc2)CC1 (centres undefined)	DRD3 antagonist -74
C[C@@]12OC(=O)[C@]1([C@@H](O)[C@@H]1C=CCCC1)NC(=O)[C@H]2CCCl	ATXN2 expr inh 0.019µM (no result: IL-1B inflam inh, S2 tox, D3 ag, a7 integrin act, DRD3 antagonist)
CCCCCCN1CCN(c2ccc(Cl)cc2)CC1	DRD3 antagonist inconclusive
CC(C)CC1(CCc2ccccc2)C(=O)NC(=O)NC1=O	none
Cc1cccc(CN2CCN(c3ccc(Cl)cc3)CC2)c1	S2 tox inconclusive, a7 integrin act inconclusive, DRD3 antagonist -94.6 (no result: ATXN2 expr inh)
CC1=CC(=C2C(=O)NC(=O)NC2=O)C=C(C(F)(F)F)N1C(C)C	none
CC1=CC(=O)OC2CC3OC4C[C@@H](C)C5OC6CC7O[C@]8(C)C/C=C\C9OC%10CC%11OC(CC(C)CO)CC(O)[C@]%11(C)OC%10CC9OC8C[C@]7(C)O[C@]6(C)CCC5OC4C[C@]3(C)OC12 (some centres undefined)	D3 ag 45.5
COc1cc(OC)c(OC)cc1CNCCc1cccc(F)c1	none (no result: ATXN2 expr inh)
COC(=O)C1=C(c2ccc(Cl)c(C(F)(F)F)c2)C[C@@H]2CC[C@H]1N2C(=O)N1CCC(O)(c2ccc(Cl)cc2)CC1	IL-1B inflam inh -83, S2 tox inconclusive, ATXN2 expr inh inconclusive
COC(=O)C1=C(c2cc3ccccc3s2)C[C@@H]2CC[C@H]1N2C(=O)NCC1CC1	S2 tox inconclusive
CCOc1ccc(NC(=O)c2c(C)nn(Cc3ccccc3)c2Cl)cc1	none
COc1ccccc1NC(=O)N(Cc1ccc2c(c1)OCO2)C1CCN(Cc2ccccc2)CC1	S2 tox inconclusive, ATXN2 expr inh inconclusive (no result: IL-1B inflam inh, a7 integrin act, DRD3 antagonist)
COc1cc(/C=C/c2nc3ccccc3c(=O)n2-c2ccccc2O)ccc1O	IL-1B inflam inh -65.8 (no result: S2 tox)
CC(C)(C)NCC(O)c1cc(Cl)c(N)c(Cl)c1 (centres undefined)	S2 tox inconclusive, DRD3 antagonist inconclusive (no result: a7 integrin act)
COCCNC(=O)N1[C@H]2CC[C@@H]1C(C(=O)OC)=C(c1ccc(OC(F)(F)F)cc1)C2	none
CCCCn1c(=O)c(C(=O)NC(C)c2ccccc2)c(O)c2ccccc21 (centres undefined)	none
Cc1ccccc1CCNCc1ccc(Br)cc1	IL-1B inflam inh -65, DRD3 antagonist -59
COc1cc(C)c(-c2nc(CN3C[C@@H]4C[C@@H](C3)c3cccc(=O)n3C4)c(C)o2)cc1C	IL-1B inflam inh -115, S2 tox inconclusive
Cc1c2ccncc2c(C)c2c1[nH]c1ccccc12	IL-1B inflam inh -79, S2 tox inconclusive, ATXN2 expr inh 14µM (no result: a7 integrin act)
CNC(=S)NC1CC2CCCC(C1)N2CC(C)C (centres undefined)	none
CCOc1cc(C2NCc3ccccc3-n3cccc32)ccc1O (centres undefined)	IL-1B inflam inh -57
CC(=O)OC1CCC2(C)C(CCC3C2CC(=O)C2(C)C3CC(N3CC3)C2C(C)=O)C1 (centres undefined)	IL-1B inflam inh -72.1, S2 tox inconclusive
COC1CCC(OC2CC(C3(C)CCC4(CC(O)C(C)C(C(C)/C=C(\C)C(=O)C(C)CC(C)C(=O)O)O4)O3)OC3(OC(C4OC(O)(CO)C(C)CC4C)CC3C)C2C)OC1C (centres undefined)	IL-1B inflam inh -54, D3 ag 71, ATXN2 expr inh inconclusive, a7 integrin act inconclusive (no result: S2 tox)
